# Results as given in the supplement of paper PMC11060735.
# “And” between values parts separate entries of the source, which are not always exact repeats. Equal entries are not always repeated. Structures can show the parent of a compound that is named as a salt. ± gives the standard deviation of the averaged measurements. Over roughly 1,800 compounds, “GFP- (p16Ink4a-) cell count relative to negative-control wells” has its median near 0.99; the lowest 2% begin near 0.5. For the sample, the lowest values were picked, then their nearest neighbours and some compounds at random.
# Tested on: mouse p16Ink4a+/- lung fibroblasts (INKBRITE, bleomycin-injured)
# Test: GFP- (p16Ink4a-) cell count relative to negative-control wells (fold of vehicle); higher = more p16Ink4a- cells surviving
# Details: 1 µM; 3 days
row,SMILES,GFP-
1,CCOc1ccn(-c2ccc(F)cc2)c(=O)c1C(=O)Nc1ccc(Oc2ccnc(N)c2Cl)c(F)c1,0.736
2,CCCC(=O)Nc1cccc(NC(=O)c2ccccc2Br)c1,1.03
3,Cc1c(CN2CCN(C(=O)[C@H](C)O)CC2)sc2c(N3CCOCC3)nc(-c3cnc(N)nc3)nc12,0.612
4,O=S(=O)(O)c1cc(O)ccc1O [Ethamsylate],0.995
5,Cn1c(=O)cc(N2CCC[C@@H](N)C2)n(Cc2cc(F)ccc2C#N)c1=O [Trelagliptin],0.941
6,C=CC(=O)Nc1cccc(Oc2nc(Nc3ccc(N4CCN(C)CC4)cc3)ncc2Cl)c1,0.844
7,CC1CCN(CC[C@H]2CCCN2S(=O)(=O)c2cccc(O)c2)CC1,0.862
8,CS(=O)(=O)OCCCCOS(C)(=O)=O [Busulfan],0.83
9,CCOC(=O)[C@H](CCc1ccccc1)N[C@@H](C)C(=O)N1Cc2cc(OC)c(OC)cc2C[C@H]1C(=O)O [Moexipril],0.982
10,CS(=O)(=O)N1CCN(Cc2cc3nc(-c4cccc5[nH]ncc45)nc(N4CCOCC4)c3s2)CC1,0.676
11,O=C1C[C@@H](c2ccc(O)cc2)Oc2cc(O)cc(O)c21 [Naringenin],0.938
12,CCc1cnn2c(NCc3ccc[n+]([O-])c3)cc(N3CCCC[C@H]3CCO)nc12 [Dinaciclib],0.383
13,C[C@]12CC[C@H](O)CC1=CCC1C2CC[C@]2(C)C(n3cnc4ccccc43)=CCC12 (some centres undefined) [Galeterone],1.11
14,CNCc1ccc(-c2[nH]c3cc(F)cc4c3c2CCNC4=O)cc1 [Rucaparib],0.817 ± 0.037
15,CCN(CC)CCCCNc1ncc2cc(-c3cc(OC)cc(OC)c3)c(NC(=O)NC(C)(C)C)nc2n1,0.935
16,C#Cc1cccc(Nc2ncnc3cc(OC)c(OCCCCCCC(=O)NO)cc23)c1,1.01 ± 0.091
17,Cn1c(=O)n(-c2ccc(C(C)(C)C#N)cc2)c2c3cc(-c4cnc5ccccc5c4)ccc3ncc21 [Dactolisib],0.74
18,Nc1ccc(-c2ccc3ncc4ccc(=O)n(-c5cccc(C(F)(F)F)c5)c4c3c2)cn1 [Torin 2],0.456
19,CC(=O)O[C@]1(C(C)=O)CC[C@H]2[C@@H]3C[C@H](C)C4=CC(=O)C=C[C@]4(C)[C@@]3(F)[C@@H](O)C[C@@]21C [Fluorometholone Acetate],1.14
20,O=S(=O)(c1ccccc1)N(CC(F)(F)F)c1ccc(C(O)(C(F)(F)F)C(F)(F)F)cc1,0.972
21,CN(C)c1ccc(C(=C2C=CC(=[N+](C)C)C=C2)c2ccc(N(C)C)cc2)cc1 [Gentian Violet],0.494
22,CC[C@H]1OC(=O)[C@H](C)[C@@H](O[C@H]2C[C@@](C)(OC)[C@@H](O)[C@H](C)O2)[C@H](C)[C@@H](O[C@@H]2O[C@H](C)C[C@H](N(C)C)[C@H]2O)[C@](C)(O)C[C@@H](C)/C(=N/OCOCCOC)[C@H](C)[C@@H](O)[C@]1(C)O [Roxithromycin],0.988
23,CC(C)CN(C[C@@H](O)[C@H](Cc1ccccc1)NC(=O)O[C@H]1CCOC1)S(=O)(=O)c1ccc(N)cc1 [Amprenavir],1.01
24,Cc1ccc(S(=O)(=O)/C=C/C#N)cc1,0.854
25,CC(C)N(CCCNC(=O)Nc1ccc(C(C)(C)C)cc1)C[C@H]1O[C@@H](n2cc(Br)c3c(N)ncnc32)[C@H](O)[C@@H]1O,1.01 ± 0.042

row,SMILES,GFP-
1,CCCCN1CCCCC1C(=O)Nc1c(C)cccc1C (centres undefined) [Bupivacaine],1.13
2,CC1(C)CCC(c2ccc(Cl)cc2)=C(CN2CCN(c3ccc(C(=O)NS(=O)(=O)c4ccc(N[C@H](CCN5CCOCC5)CSc5ccccc5)c(S(=O)(=O)C(F)(F)F)c4)cc3)CC2)C1 [Navitoclax],0.944
3,CNCC[C@@H](Oc1ccccc1C)c1ccccc1 [Atomoxetine],1.04
4,O=C(O)CCc1ccc(NCc2cccc(Oc3ccccc3)c2)cc1,0.98
5,Oc1ccc(-c2nc(-c3ccc(F)cc3)c(-c3ccncc3)[nH]2)cc1,1.02
6,CCOC(=O)c1ccc(C#Cc2ccc3c(c2)C(C)(C)CCS3)nc1 [Tazarotene],1.05
7,"NC(=O)N1c2ccccc2CC(=O)c2ccccc21 [Oxcarbazepine, Trileptal]",1.06
8,O=C(NC(Cc1cc(O)nc2ccccc12)C(=O)O)c1ccc(Cl)cc1 (centres undefined) [Rebamipide],1.02
9,CO/C(O)=C1\C(C)=NC(C)=C(C(=O)OCCN2CCN(C(c3ccccc3)c3ccccc3)CC2)C1c1cccc([N+](=O)[O-])c1 (centres undefined) [Manidipine],0.985 and 0.964
10,O=C1Nc2ccc(I)cc2/C1=C/c1cc(Br)c(O)c(Br)c1,1.02
11,O=c1cc(N2CCOCC2)oc2c1ccc1ccccc12,1.03
12,CC(C)N(CCC(=O)c1ccc2ccccc2c1)Cc1ccccc1,0.897 ± 0.031
13,Cc1cc(NC(=O)Nc2ccc(N(C)C)cc2)c2cc(F)cc(F)c2n1,1.15
14,CC(=O)O[C@@]12CO[C@@H]1C[C@H](O)[C@@]1(C)C(=O)[C@H](O)C3=C(C)[C@@H](OC(=O)[C@H](O)[C@@H](NC(=O)OC(C)(C)C)c4ccccc4)C[C@@](O)([C@@H](OC(=O)c4ccccc4)[C@H]21)C3(C)C [Docetaxel],0.447
15,COC(=O)[C@H]1[C@H]2C[C@@H]3c4[nH]c5cc(OC)ccc5c4CCN3C[C@H]2C[C@@H](OC(=O)c2cc(OC)c(OC)c(OC)c2)[C@@H]1OC [Reserpine],0.806
16,CC1=NC(N)=C(C(=O)OC2CN(C(c3ccccc3)c3ccccc3)C2)C(c2cccc([N+](=O)[O-])c2)/C1=C(/O)OC(C)C (centres undefined) [Azelnidipine],1.11
17,CCn1cc(C(=O)O)c(=O)c2ccc(C)nc21 [Nalidixic Acid],0.895
18,C=CCc1ccc(O)c(-c2ccc(O)c(CC=C)c2)c1 [Honokiol],0.883
19,CNC(=O)[C@H](Cc1ccccc1)NC(=O)[C@H](CC(C)C)[C@H](CSc1cccs1)C(=O)NO [Batimastat],1.08
20,c1cnc2cc3c(cc2n1)C1CNCC3C1 [Varenicline Tartrate],0.907
21,COc1ccc2c(c1)c(CC(=O)N1CCOCC1)c(C)n2C(=O)c1ccc(Cl)cc1,1.15
22,COc1cc2nccc(Oc3ccc(NC(=O)C4(C(=O)Nc5ccc(F)cc5)CC4)cc3)c2cc1OC [Cabozantinib],0.824
23,C[C@H](NCc1ccc(OCc2cccc(F)c2)cc1)C(N)=O [Safinamide],1.06
24,Cc1cc(C)c2c(c1)[C@@H](N(Cc1cc(C(F)(F)F)cc(C(F)(F)F)c1)c1nnn(C)n1)CCCN2C[C@H]1CC[C@H](C(=O)O)CC1 [Evacetrapib],0.993
